# Experiments:
# Experiment in all cases: PBM binding z-score (relative to random genomic background probes); higher = stronger binding; sequences stand for … in GC…GCGATTGACAGCGTAGAATGAAGG
# [1] = tested on: RARb homodimer (NR concentration 270 nM)
# How it was run: (§1)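 Each nuclear receptor dimer, without ligand, was incubated for 1 h on custom Agilent 4×180K protein-binding microarrays. Binding was detected with antibodies against each partner (one per run), and scanned fluorescence was regression-normalized. The binding z-scores are referenced to random human genomic background probes.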
# [2] = tested on: RARg:RXRa (NR concentration 270 nM, RXRa partner concentration 90 nM)
# How it was run: as §1
# [3] = tested on: RARg homodimer (NR concentration 270 nM)
# How it was run: as §1
# [4] = tested on: RXRa DBDmut IVT, anti-RXR (DBD mutation: RXRa K156A/R161A, NR concentration 90 nM)
# How it was run: as §1
# [5] = tested on: RXRa homodimer (NR concentration 180 nM)
# How it was run: as §1
# [6] = tested on: THRa:RXRa (NR concentration 90 nM, RXRa partner concentration 90 nM)
# How it was run: as §1
# [7] = tested on: THRa homodimer (NR concentration 90 nM)
# How it was run: as §1
# [8] = tested on: VDR homodimer (NR concentration 270 nM)
# How it was run: as §1
Sequence,PBM binding z-score [1],PBM binding z-score [2],PBM binding z-score [3],PBM binding z-score [4],PBM binding z-score [5],PBM binding z-score [6],PBM binding z-score [7],PBM binding z-score [8]
ATCTCTAGGTAAAAGTTCACTGAATCCCGAGGAT,3.15,3.04,2.99,0.997,3.02,2.01,0.473,2.79
TAGCCTAGGTCAGATCGGGCCAGTATGCGCTATA,2.29,2.85,3.88,-0.301,1.48,4.04,0.0471,-0.51
TCATATAGGTAATACATGTGAAAGTCGGCATCTA,-0.0768,0.625,0.544,1.57,1.14,0.246,-0.0874,0.128
CGAACGAGGGCATGAGTCGATAGCAAATGCCGAT,0.648,0.901,1.41,1.99,0.869,0.888,-0.267,0.974
CCTCGGAGGACAACAGGAGGTCTGAGCTGCCAGA,0.507,0.123,0.881,-0.213,-0.493,0.56,-0.246,-0.289
CCTAGCAGGGCAGGGTCACTCAAGCATTTCGCTT,3.05,3.61,3.01,0.33,4.08,2.8,0.567,1.75
AATACAGGGTCATCGTAGGCCATAGTACGCACAG,3.72,5.77,4.97,3.55,6.52,4.94,1.54,3.64
CCTTCTGGGCCACGAAAGGTCATTGATTCAGTGA,4.62,4.94,4.61,0.819,5.38,4.04,0.878,2.42
CGTCAAAGTTCAACTAAGCTAACGTAAAGCACGC,4.31,5.83,6.59,4.75,5.2,2.48,0.187,3.66
ACAGACATGTGATGAAGGTAACTCAGGCTATCAT,-0.417,0.0722,0.176,0.00385,0.168,0.492,-0.106,-0.35
CTGCCTAGGTCAGGGCCAGTATAGGAGGAACGTT,2.43,2.85,3.61,-0.445,1.25,1.88,0.182,-0.173
GGAACGAGGGCAAAGTTGATAGCTTCTGTCGACG,1.06,1.82,1.32,2.55,1.72,1.13,-0.251,1.22
TCATATGGGTAAATGCTAGGTGAAAGTCCGATCT,0.561,0.294,-0.0205,0.923,0.517,1.38,0.395,-0.156
TCTTGTAGATCAATAGAGGTGAAGAAAGTGCGCT,0.962,0.365,0.434,0.561,0.577,2.59,-0.132,-0.534
CAAACTAGGTCAAGAGGTCACAGTCCGCTTCCCG,5.76,7.87,7.83,2.79,7.55,4.57,3.21,3.7
TCATATAGGGAAAGGTGAAAGTCGAACGATATGA,1.48,1.49,1.17,0.835,2.02,1.01,-0.407,-0.12
ATCTCTAGGTAACCAAGTTCAGTGGATGCCGAAC,1.38,0.761,0.959,0.576,0.536,1.46,0.709,2.45
TAGCCTAGGTCATGCGGGCCAGTAAAGTGTCGGC,2.88,3.9,4.1,1.04,2.94,2.98,0.78,0.405
TGTATGAGGTTATAAGATCAGGGAACGTTGCAAA,0.472,1.82,1.46,1.02,1.85,2.08,0.546,0.837
CTACCAAGGTGAACAAGGTCGTTTATTACTATTC,2.34,1.72,1.55,2.29,1.77,3.26,2.33,3
CCTACTGGGCCAAAAAGGTCAATGATGCCGATAA,4.77,4.33,4.09,-0.0473,4.06,3.06,0.77,0.956
GCTAGTTGGTCAGTAAAAGGTCATACACCGGTCG,4.93,4.81,3.6,0.515,4.8,3.39,1.35,2.09
TCATATAGGAAAACAGGTGAAAGTCCGTAAGTTA,0.455,0.219,0.0668,1.81,1.17,0.338,0.187,0.639
CTCGAAAGTTCGGTTGAGGTGAGTATACGGATAA,1.12,0.738,0.973,1.24,0.161,4.57,1.37,0.742
CCTATTGGGCCACGAAAGGTCATTGATTCAGTGA,4.4,4.95,4.66,0.751,5.29,4.08,0.834,2.26
ACGAGTTGGTCAGCTGAGGTCACACACAATTCGG,4.17,4.17,4.27,1.82,4,4.77,4.97,4.4
